# Assay outcomes from PubChem BioAssay.
# LYPLA2 inh: LYPLA2 (human) inhibition in PME1 counter-screen. O95372. inhibition, % at 5.9 µM. AID 2177. hit rate 0.38% among 320,000. recombinant LYPLA2, FP-Rh probe fluorescence polarization;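 active means inhibition above the screen-wide mean plus 3 SD, limit set per campaign, cut at about 26% in these data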;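 further: 0% = LYPLA2 with DMSO and 100% = wells lacking LYPLA2 enzyme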
# Target sequence (O95372 whole entry, looked up): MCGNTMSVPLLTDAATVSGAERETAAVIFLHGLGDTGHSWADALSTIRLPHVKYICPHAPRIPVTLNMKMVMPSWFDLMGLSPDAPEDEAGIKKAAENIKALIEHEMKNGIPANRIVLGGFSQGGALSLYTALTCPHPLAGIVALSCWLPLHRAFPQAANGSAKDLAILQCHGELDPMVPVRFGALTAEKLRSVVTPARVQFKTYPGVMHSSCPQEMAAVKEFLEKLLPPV
# LYPLA1 inh: blocks human lysophospholipase 1, a PME1 counter-screen; O75608; recombinant LYPLA1, FP-Rh probe fluorescence polarization; inhibition, % at 5.9 µM; hit rate 0.16% among 320,000; AID 2174;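 active means inhibition above the mean of all tested compounds plus 3 SD, set per campaign, cut at about 14% in these data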;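 further: inhibitors block serine hydrolase probe labeling of LYPLA1 so polarization falls; 0% = enzyme with DMSO and 100% = wells lacking LYPLA1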
# PP5 primary: PP5 (human) phosphatase inhibition; P53041; purified PP5c, OMFP substrate fluorescence; inhibition, % at 6.7 µM; hit rate 0.18% among 320,000;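 active means inhibition above the campaign's mean inhibition across all tested compounds plus 3 SD, cut at about 9.5% in these data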;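 further: 0% = DMSO only and 100% = 100 µM cantharidin control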
# PP1 counter: counter-screen for PP5 inhibitors: inhibitors of human PP1-alpha. purified PP1alpha, OMFP fluorescence. inhibition, % at 6.7 µM. hit rate 0.9% among 320,000;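 active means inhibition above the mean inhibition of all tested compounds plus 3 SD, computed separately for each screening campaign, cut at about 15% in these data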
# Target sequence (P62136 whole entry, looked up): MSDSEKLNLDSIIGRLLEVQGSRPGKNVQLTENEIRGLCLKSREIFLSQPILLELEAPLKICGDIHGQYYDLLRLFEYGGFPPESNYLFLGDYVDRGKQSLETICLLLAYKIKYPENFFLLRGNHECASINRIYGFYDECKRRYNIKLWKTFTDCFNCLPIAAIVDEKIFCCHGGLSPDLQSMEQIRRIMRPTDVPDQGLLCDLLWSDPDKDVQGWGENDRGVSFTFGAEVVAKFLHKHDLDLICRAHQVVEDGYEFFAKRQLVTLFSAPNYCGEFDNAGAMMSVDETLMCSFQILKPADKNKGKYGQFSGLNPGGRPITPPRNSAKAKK
# PME-1 inh: blocks human protein phosphatase methylesterase 1 | Q9Y570 | recombinant PME-1, FP-Rh probe fluorescence polarization | inhibition, % at 5.9 µM | hit rate 0.53% among 320,000;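 active means inhibition above the campaign mean of all compounds plus 3 SD, cut at about 26% in these data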;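 further: competitive labeling of PME-1 active site by serine hydrolase directed probe; 0% = PME-1 with DMSO and 100% = wells lacking PME-1 enzyme; inhibitors block probe labeling so polarization falls and inhibition rises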
# Fam108B counter: Fam108B inhibition, counter-screen for RBBP9 inhibitors; inhibition, % at 9.51 µM; recombinant Fam108B, FP-Rh probe fluorescence polarization; hit rate 0.33% among 300,000;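 active means inhibition above the screen mean inhibition plus 3 SD, computed separately per campaign, cut at about 18% in these data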;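 further: inhibitors lower polarization as less probe binds the enzyme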
# PP1 inh confirm: confirmation of human PP1 phosphatase inhibitors | hit rate 52% among 1,900 | inhibition, % at 6.7 µM | AID 2358 | shares compounds with PP1 counter | purified PP1alpha, OMFP substrate fluorescence;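 active means mean PP1 inhibition above a set limit taken from the earlier primary screen, cut at about 15% in these data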
# PP5 counter: PP5 phosphatase inhibition, counter-screen for PP1 inhibitors. shares compounds with PP1 counter. purified PP5c, OMFP fluorescence. inhibition, % at 6.7 µM. hit rate 4% among 1,900. AID 2360;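 active means mean PP5 inhibition over triplicate wells above about 9.5% taken from the earlier PP1 screen, limit read from the data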
# * hit, by the source's call; . = no result given. A selection: hits, their analogues and other compounds. The true share with any hit is near 1.8%.
SMILES,LYPLA2 inh,LYPLA1 inh,PP5 primary,PP1 counter,PME-1 inh,Fam108B counter,PP1 inh confirm,PP5 counter
Fc1ccc(Nc2nc(NCc3ccco3)c3ccccc3n2)cc1,-5,-8,3,20*,0,10,-1,0
COc1ccc(C(NC(=O)c2cccnc2)c2cc(Cl)c3cccnc3c2O)cc1OC (stereo unspecified),3,3,1,34*,-3,2,22*,-2
Fc1ccc(-[n+]2nc(Nc3ccccc3)sc2-c2c3ccccc3cc3ccccc23)cc1,7,1,2,22*,6,7,5,1
Clc1ccc2c(NCc3ccccn3)ccnc2c1,11,2,3,4,-8,6,.,.
COC(=O)c1ccc(/C=C/c2ccc3cccc(OC(C)=O)c3n2)cc1,-1,-7,1,20*,-3,-1,21*,-4
CCc1ccc2[nH]c(=O)c(CN(Cc3ccc4c(c3)OCO4)Cc3nnnn3C3CCCC3)cc2c1,-5,-6,4,21*,3,-5,6,2
O=C(NCCCCc1ccccc1)C12CN(Cc3ccccc3)CC1C(c1ccc([N+](=O)[O-])cc1)=NO2 (stereo unspecified),-1,-5,4,7,-3,2,.,.
COc1cc(OC)c(NC(=O)Nc2ccc(OC)c(OC)c2)cc1Cl,0,-2,0,-3,-6,-6,.,.
COc1cccc(C(=O)NCC(=O)N/N=C/c2cccc(OC(=O)c3ccc([N+](=O)[O-])cc3)c2)c1,3,2,-2,2,-1,-5,.,.
O=C(Nc1nnc(-c2cccs2)o1)c1cccc(Oc2ccccc2)c1,3,2,-1,29*,-9,-1,29*,-2
CCCCCCCCC/C(=N\O)c1ccccn1,-1,3,5,32*,0,7,28*,-5
NC(=O)c1ccc(NC(=O)COC(=O)/C=C/c2cn(-c3ccccc3)nc2-c2cccnc2)cc1,-49,-28,2,23*,-38,-33,19*,-1
COCCn1c(C)cc(C(=O)COc2ccc(C)nc2[N+](=O)[O-])c1C,6,5,4,2,-19,3,.,.
C#CCOCCOCCOCCNc1nc(N2CCN(C(=O)CCCCCCCCCCNC(=O)Cn3cc(CCCCCN)nn3)CC2)nc(N2CCN(C(=O)CCCCCCCCCCNC(=O)Cn3cc(CCCCCN)nn3)CC2)n1,11,5,0,33*,-1,4,9,-6
CCN(c1ccccc1)S(=O)(=O)c1ccc(OC)c(NC(=O)COc2ccc(C(C)=O)cc2)c1,-4,-1,1,-3,14,4,.,.
O=C(NC1CCCCC1)c1nn2c(C(F)(F)F)cc(-c3ccco3)nc2c1Br,0,0,0,3,2,-3,.,.
O=c1c2[nH]c3ccccc3c2ncn1CCC1=CCCCC1,6,2,3,1,1,1,.,.
COCc1nnc(NC(=O)c2ccc(S(=O)(=O)N(C)c3ccccc3)cc2)o1,5,-1,3,22*,5,7,6,-3
COc1cc(C(=O)NC(=S)Nc2ccc(Cl)cn2)cc(OC)c1OC,-3,-6,2,-4,1,0,.,.
COc1ccccc1C1C2=C(N=c3s/c(=C/c4cccc(OCC(=O)O)c4)c(=O)n31)c1ccccc1CC2 (stereo unspecified),-17,-11,3,20*,2,-10,19*,0
COc1ccc(N(CC(=O)N2CCOCC2)S(C)(=O)=O)cc1,3,2,1,1,-2,0,.,.
CCC1(C)Cc2c(sc3nnn(CC(=O)Nc4ccccc4C)c(=O)c23)CO1 (stereo unspecified),26,2,-1,0,3,-4,.,.
Cc1ccc(S(=O)(=O)CCC(=O)Nc2nc(-c3ccncc3)cs2)cc1,-1,-2,-2,3,3,2,.,.
CN(CC(=O)Nc1ccc(F)cc1)C(=O)COC(=O)c1cc(S(=O)(=O)N(C)C)ccc1N1CCCC1,7,2,2,-2,8,2,.,.
CCc1cc2c(=O)c(-c3nc(C)cs3)coc2cc1O,2,3,0,20*,-3,-3,12,-4
SMILES,LYPLA2 inh,LYPLA1 inh,PP5 primary,PP1 counter,PME-1 inh,Fam108B counter,PP1 inh confirm,PP5 counter
Cc1ccc(C)n1-c1ccc(-c2nnco2)cc1,-2,-1,0,24*,-2,3,1,-3
Cc1ccccc1C(C)NC(=O)COC(=O)Cn1cc(C(F)(F)F)ccc1=O (stereo unspecified),5,3,-2,-4,3,.,.,.
Cc1ccn2c(NC3CCCC3)c(-c3ccncc3)nc2c1,4,4,3,-1,-1,6,.,.
O=C1C[C@@H]2c3c(cccc3CN1Cc1ccc(F)cc1)C[C@@H](O)[C@H]2O,0,1,3,-3,2,.,.,.
CCn1c2ccccc2c2cc(/C=N/NC(=O)c3ccc(O)cc3)ccc21,-39,-26,2,3,-10,-9,.,.
O=c1c2ccccc2nc2n1CCC2,-3,0,8,52*,-3,6,48*,1
CC(Sc1nc2c(c(=O)[nH]1)CCCC2)C(=O)Nc1ccccc1C#N (stereo unspecified),2,1,0,-4,-5,-1,.,.
Cc1cccc(NC(=O)Cn2c(O)c(N=NC(=O)c3ccccc3O)c3ccccc32)c1,-12,-14,3,35*,-11,-5,27*,-1
COc1cc2c(cc1OC)C(C1C(=O)CC(C)(C)CC1=O)N(C(=O)CCl)CC2 (stereo unspecified),2,-4,-3,0,-11,2,.,.
Cc1cccc2c1-c1sc(C(=O)Nc3nccs3)cc1CO2,-15,-8,1,21*,-23,-7,3,-3
Cc1cccc(NC(=O)Cn2nnc(C(=O)Nc3ccc(F)c(Cl)c3)c2N)c1,-13,-5,-6,19*,-23,-12,-1,-4
CC1CCN(Cc2c(C(=O)N/N=C/c3ccccc3O)nnn2-c2nonc2N)CC1,0,-4,0,22*,-6,-4,17*,-5
CCc1ccc(NC(=O)Cn2c(=O)c3cccn3c3ccccc32)cc1,0,-5,0,22*,-10,-9,18*,-1
CCOC(=O)c1c(NC(=O)CSc2nnc3c(n2)[nH]c2ccccc23)sc2c1CCN(C)C2,-2,1,0,18*,-40,6,11,-1
COC(=O)c1cc(S(=O)(=O)N2CCCCCC2)c[nH]1,-1,-2,-2,-4,-1,-3,.,.
CCOC(=O)c1sc(NC(=O)c2cccs2)cc1C,-6,-8,2,1,3,5,.,.
N#CC1=C2Sc3ccccc3N2CCCC1=O,4,0,-1,56*,-4,-1,-3,-4
O=C1NC[C@@H](Cc2cccc3ccccc23)N(CCCCC2CCCCC2)C1=O,7,-2,5,21*,4,3,3,2
